Source: PubChem BioAssay
In the library only some 15% were active in any assay of this set; here they are far more common.
SARS PLpro yeast: SARS-CoV PLP inhibition in yeast; S. cerevisiae expressing SARS-CoV PLpro, growth rescue; Potency, µM (titrated, usually from 32.9 µM), without a hit: at the top dose activity, positive = growth rescue, most hits filed as activators; hit rate 0.19% among 330,000; calls by dose curve; further: potency means the concentration at half of the fitted maximal effect; 0% is about no effect; nearly all actives have a fitted effect of over 55% in size
Pf growth 96h: inhibits malaria parasite growth, 96 h | P. falciparum luciferase reporter growth, 96 h | Potency, µM (series often up to 28.7 µM), for the others: at the highest dose activity change, negative = inhibition, most hits filed as inhibitors | hit rate 6.9% among 320,000 | AID 504834; further: potency means the concentration at half of the fitted maximal effect; on the % scale 0 is the no-effect control and ±100 the full control effect
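Two-generation exposure (96 h) targets delayed-death phenotype. Reporter parasites carrying integrated firefly luciferase, in red cells at 2% hematocrit and 0.05% parasitemia final, kept at 37 C, 5% CO2; luminescence loss indicates inhibition.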
Pf growth 48h: P. falciparum growth inhibition at 48 hours (one generation). P. falciparum luciferase growth in erythrocytes, 48 h. Potency, µM (series often up to 28.7 µM), without a hit: top-dose activity change, negative = inhibition, usual class: inhibitors. hit rate 5.9% among 310,000. AID 504832; further: potency means the concentration at half of the fitted maximal effect; on the % scale 0 is the no-effect control and ±100 the full control effect
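Erythrocytes infected with P. falciparum carrying an integrated firefly luciferase reporter (2% hematocrit, 0.1% parasitemia final) were exposed to compounds in RPMI 1640 with 0.5% Albumax at 37 C, 5% CO2. Growth inhibition was scored as reduced luminescence.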
Sm TGR block: blocks Schistosoma mansoni thioredoxin glutathione reductase; Q962Y6; purified TGR, DTNB reduction, TNB absorbance 405 nm; Potency, µM (titrated, usually from 114 µM), inactives show top-dose activity change, negative = inhibition, actives largely listed as inhibitors; hit rate 3% among 360,000; AID 485364; further: potency means the concentration at half of the fitted maximal effect; on the % scale 0 is the no-effect control and ±100 the full control effect; nearly all actives have a fitted effect of over 60% in size
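First, TGR (20 nM dispensed) and NADPH were mixed with compound. Second, a 15 min room-temperature incubation followed. Third, further NADPH and then DTNB were added to start the reaction. Finally, TNB absorbance was monitored kinetically.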
HCV inhibitor: HCV inhibition | Huh7.5.1 HCVcc-Cre infection, luciferase reporter, 44 h | Potency, µM (doses to about 41.8 µM), for the others: top-dose activity change, negative = inhibition, usual class: inhibitors | hit rate 3.4% among 340,000; further: potency means the concentration at half of the fitted maximal effect; on the % scale 0 is the no-effect control and ±100 the full control effect
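Infectious HCV cell culture screen: compound-treated cells (1,000/well, pre-plated 4 h) are infected with HCVcc-Cre at roughly 0.5 moi and grown 44 h. Infection is quantified by luciferase signal after 15 min substrate incubation at room temperature.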
HCMV inh: inhibitors of human cytomegalovirus | HFF cells, HCMV-luciferase reporter, 72 h; active compounds read low | activity change, negative = inhibition, % at 57.5 µM | hit rate 4.5% among 410,000 | AID 1259415; in the data active means activity change below about -60%; inconclusive means no clear call, values can overlap the other calls; inactive means above about -39%; further: on the % scale 0 is the no-effect control and ±100 the full control effect
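Inhibition of viral replication was scored as loss of reporter luminescence in HFFs infected with HCMV-luciferase (MOI 1 PFU/cell) for 72 h; compounds tested at 2 doses, normalized to buffer and Salinomycin controls.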
The depositor's hits bear a star; u = inconclusive; x = not tested or not shown; [ ] = another dose, or the depositor's remark. Unless noted, the call rests on the fitted dose curve; in most records, active means well fitted curve in the direction sought with a large enough effect; inconclusive means small, poorly fitted or top-dose-only effect, or another doubt; inactive means no such curve, though single readings can be large; an effect the other way counts as inactive or inconclusive.

SMILES	SARS PLpro yeast	Pf growth 96h	Pf growth 48h	Sm TGR block	HCV inhibitor	HCMV inh
Cc1ccc(NC(=O)C(C)OC(=O)COc2cccc(C(F)(F)F)c2)cc1 (stereo unspecified)	-8.8%	27.7%	9.6%	-7.4%	4.8%	-24.3
CC(Nc1cc(C)cc(C)c1)=[N+](C)CCNS(=O)(=O)c1ccc(Cl)cc1	4.4%	11.6%	-5.5%	-1.1%	0.9%	12.4
CCn1ccnc1CN1CCC(n2nccc2NC(=O)CCc2ccccc2)CC1	-2.2%	8.28µM*	46.5%	-3.4%	-5.2%	-16.2
Cc1ccc(Cc2nnc3n(-c4cccc(C)c4)nc(C(=O)c4ccccc4)n3c2=O)cc1	0.9%	3.7µM*	5.22µM*	0.4%	-20.4%	-10.5
Cc1ccc(COC[C@H](CC(C)C)N2CCN(C(=O)c3cccc(C(F)(F)F)c3)CCC2=O)cc1	x	x	x	x	x	-6.1
O=C(NCCCCc1ccccc1)NC[C@@H]1CC[C@@H](Cc2ccc(-c3ccccc3)cc2)O1	-26.6%	x	x	x	u	-17.1
O=S(=O)(Nc1cccc(Cl)c1)c1ccc(-n2cccn2)cc1	1.7%	u	2.7%	0.7%	5.7%	-15.3
CCOC(=O)c1ccc2c(c1)nc(SCC(=O)c1cc3ccccc3o1)n2CC	4.6%	u	x	5.7%	u	66.9
COCCn1c(C)cc(C(=O)COC(=O)c2ccc[nH]c2=O)c1C	-15.8%	204.8%	60.9%	2.0%	20.0%	-64.6*
COc1ccc(OC)c(NS(=O)(=O)c2ccc3c(c2)n(C)c(=O)n3C)c1	-3.8%	x	-9.9%	0.7%	-13.5%	53.8
FC(F)Sc1ccc(NC(=S)NC2CCCCC2)cc1	-16.5%	u	x	-4.3%	u	6.6
Cc1ccc(C)c(N2N=C(C(=O)N(CC(C)C)c3c(N)n(Cc4ccccc4)c(=O)[nH]c3=O)CCC2=O)c1	0.7%	7.38µM*	13.1µM*	2.6%	-6.6%	16.6
Cc1cc(NC(=O)CCC(=O)N(CC(=O)NC2CCCC2)c2ccccc2)no1	0.7%	14.7µM*	u	-27.8%	-15.0%	27.4
Cc1nc2ccccc2c2ncccc12	2.6%	u	36.6%	-2.4%	-7.3%	-16.1
O=[N+]([O-])c1cccc(S(=O)(=O)N2CCCCC2c2cccnc2)c1 (stereo unspecified)	1.0%	u	u	-3.2%	-26.5%	-12.8
O=C(NCc1ccco1)C1CCN(S(=O)(=O)N2CCOCC2)CC1	-6.7%	u	1.6%	50.1µM*	14.2%	1.3
CCCCn1c(N)c(N(CC(C)C)C(=O)c2ccc(N3C(=O)CCC3=O)cc2)c(=O)[nH]c1=O	-2.9%	10.3%	-7.1%	-3.6%	-1.0%	-19.8
COc1ccccc1CCNC(=O)CCCn1c(=O)c2cccn2c2cccnc21	x	x	x	3.4%	x	-1.3
Cc1ccc(OCC(=O)NNC(=S)NC(=O)C2CC2)c(C)c1	-19.9%	14.7µM*	u	-0.8%	x	11.9
CN(CCc1ccccc1)C(=O)c1ccc(NC(=O)Cc2ccc(NC(=O)C3CCN(C(=O)C4CCCC4)CC3)cc2)cc1	x	x	x	x	18.2%[8.37 µM]	-70.9*
CSc1ccc(/C=C/C(=O)c2c(O)cc(C)oc2=O)cc1	-0.6%	u	u	-28.2%	8.9%	-80.1*
Fc1cccc(Cl)c1Cn1c(-c2cccs2)nc2ccccc21	x	x	x	1.5%	x	-63.4*
O=C(N/N=C\c1ccc(COc2ccc([N+](=O)[O-])cc2)o1)c1ccc(Cl)cc1	-3.3%	x	-5.5%	-18.3%	u	21.9
O=C1NC[C@H](Cc2ccccc2)N(C[C@H]2CCCN2C[C@H](Cc2ccccc2)N2C[C@H](Cc3ccccc3)N(CC3CCCCC3)C(=O)C2=O)C1=O	x	x	x	x	8.91µM*	-7.5
COc1ccccc1N(C)S(=O)(=O)c1ccc(Cl)c(C(=O)Nc2cccc(C)n2)c1	-6.8%	2.33µM*	2.08µM*	-2.0%	u	u
SMILES	SARS PLpro yeast	Pf growth 96h	Pf growth 48h	Sm TGR block	HCV inhibitor	HCMV inh
CC(C)CCNC(=O)c1cnc2sc(N3CCCCC3)nn2c1=O	x	x	x	7.0%	x	-6.4
C=CCNC(=O)c1ccccc1NC(=O)c1ccc(Cl)c(S(=O)(=O)Nc2cc(C)ccc2C)c1	5.2%	8.28µM*	u	-9.7%	12.6µM*	-18.4
O=[N+]([O-])/C(=C\Nc1ccccc1Cl)S(=O)(=O)c1ccccc1	3.7%	26.2%	0.1%	39.8µM*	x	x
Cc1cc(C)nc(/N=C(\N)Nc2cccc([N+](=O)[O-])c2)n1	8.7%	10.4µM*	u	-3.3%	u	-18.3
CC1(C)CC(=O)c2cc(C(=O)O)c(=O)n(-c3ccccc3)c2C1	15.4%	x	8.5%	-14.8%	12.0%	-22.1
O=C(Cn1c(C(F)(F)F)nc2ccccc21)N/N=C/c1ccco1	-0.7%	50.9%[5.75 µM]	23.3%	-27.2%	-5.8%	-2.4
CCOC(=O)c1ccc(NC(=O)CC2Sc3ncnn3C2=O)cc1 (stereo unspecified)	-33.2%	-29.5%	-16.9%	1.58µM*	u	-29.1
COc1ccc(-c2cc(C(=O)NCC(c3ccccc3)N(C)C)c3ccccc3n2)cc1OC (stereo unspecified)	0.1%	9.28µM*	10.4µM*	-22.8%	u	32.3
O=C(N/N=C/c1cc(Br)c(Br)o1)C(O)c1ccccc1 (stereo unspecified)	12.7%	u	-15.2%	39.8µM*	13.4%	4.0
Cc1cccc(C(=O)N2N=C(c3ccc(NS(C)(=O)=O)cc3)CC2c2cccs2)c1 (stereo unspecified)	0.2%	u	8.28µM*	-2.7%	u	9.6
COc1ccccc1NC(=O)N(C)C[C@@H]1OCc2cnnn2CCCC(=O)N([C@@H](C)CO)C[C@H]1C	x	x	x	x	x	25.0
CCOc1ccc(CNC(=O)Cn2cc3c(n2)-c2c(oc(C(=O)N4CCOCC4)c2C)CC3)cc1	x	x	x	-13.3%	x	-63.2*
COCCCN1CC(=O)N2C(c3ccc(C)cc3)c3[nH]c4ccccc4c3C[C@H]2C1=O (stereo partly specified)	-0.3%	u	u	-6.8%	8.9%	27.2
COc1cccc(Cn2c(NCc3ccco3)nc3c2c(=O)n(C)c(=O)n3C)c1	4.5%	7.1%[5.75 µM]	u	-29.3%	u	-98.5*
COC(=O)c1ccc(NC(=O)c2c(NCc3ccc(C)o3)sc3c2CCCC3)cc1	x	x	x	u	x	-2.1
O=C(c1ccc(OC2CCN(Cc3ccc(F)cc3)CC2)cc1)N1CCCC1	2.9%	u	u	3.3%	u	-19.3
COCCN(Cc1cn(C)nc1-c1ccccc1F)C(C)C	-0.5%	9.28µM*	60.2%	-15.8%	7.5%	-29.5
CCOc1ccc(N(CC(=O)Nc2ccccc2C(=O)NCc2ccco2)S(C)(=O)=O)cc1	1.7%	x	9.7%	2.9%	u	-17.0
N#Cc1ccc(OCC(=O)OCC(=O)Nc2sccc2C(N)=O)cc1	-4.9%	9.3%	-19.8%	-0.4%	6.9%	-6.9
CCC(=O)N1N=C(c2ccccc2)CC1c1ccccc1 (stereo unspecified)	-3.0%	u	u	-5.4%	-22.4%	-18.3
